Pf Dd2 inh: qHTS Primary assay for Inhibitors of Plasmodium falciparum Dd2 growth in vitro; P. falciparum Dd2 growth, SYBR Green, 72 h; Potency, µM (series often up to 28.9 µM), for the others: at the top dose activity, negative = inhibition, hits mostly inhibitors; 4.3% of 120,000 active; active = well fitted inhibition curve with a large enough effect;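 note: plate controls were DMSO vehicle for no effect and reference drug for full effect; nearly all actives have a fitted effect of over 65% in size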
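Infected erythrocytes (Dd2, 0.3% parasitemia, 2.5% hematocrit final) are added to compound in RPMI-1640/Albumax II medium, grown 72 h at 37C in low oxygen, then lysed with saponin/Triton-X containing SYBR Green and read by fluorescence.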
* = called active by the depositor; i = inactive; [ ] = remark or other dose. Only a selection was taken, and hits are over-represented in it overall. Potency is the fitted concentration of half-maximal effect.

SMILES	Pf Dd2 inh
CN1CC(c2ccccc2)CC2(CCN(C(=O)CCCn3ccnc3)CC2)C1 (stereo not given)	13µM*
CCN(CCOC)Cc1cn(C)nc1-c1ccc(C2CCCCC2)cc1	10µM*
Cc1ccc(C(=O)N2CCCN(S(C)(=O)=O)C(c3ccccc3)CC(=O)NCC2)cn1 (stereo not given)	-9%
Cc1cc(C)cc(NC(=O)Cn2c(=O)c(-c3noc(C)n3)c3n(c2=O)CCCCC3)c1	-1%
CS(=O)(=O)c1ccc(CN2CCOC[C@H]2c2ncc(-c3cccc(Cl)c3)[nH]2)cc1	i
Cc1ccc(-c2nnn3c2nc(N2CCC(C)CC2)c2ccccc23)cc1	-11%
CCCCN1C(=O)C(O)(c2c(C)[nH]c3ccccc23)c2cc(Br)ccc21 (stereo not given)	11µM*
CN(Cc1ccc(F)cc1)c1ccc2ncc(Nc3ccc4c(c3)OCO4)n2n1	-16%[44.1 µM]
O=C(c1ccccc1)N1CCC(OCC2CC2)C1 (stereo not given)	3%
O=C(C1CCCC1)N1CCCCCC1c1nc(-c2cccnc2)no1 (stereo not given)	i
CC1CCN(CCCNC(=O)CN2C(=O)CSc3ccc(S(=O)(=O)N4CCOCC4)cc32)CC1	6%
O=C(Cn1ncc2c3ccccc3n(Cc3ccccc3F)c2c1=O)NCCCc1ccccc1	4%
Cc1nn(-c2ccc(C(F)(F)F)cc2)c(C)c1[C@@H]1C=C[C@@H](NC(=O)CCC(=O)O)C1	i
COc1cccc(CC(=O)NCC2Cn3cccc3C(=O)N2CC(C)C)c1 (stereo not given)	13%
CCc1cccc(C)c1Nc1c(-c2ccc(F)cc2)nc2sccn12	-27%
COc1ccccc1C(=O)N1CCC2(Cc3ccccc3NC2=O)C1 (stereo not given)	-19%
Cc1ccc(C(=O)N2CCCC3(CC(Cc4ccccc4)=NO3)C2)cc1 (stereo not given)	-9%
CC(=O)NC[C@@H]1C=C(C)[C@H](Cc2nc3ccccc3n2C)C[C@H]1C(C)C	i
COc1cccc(C(=O)N2CCC(C(=O)Nc3cccc(Cl)c3)CC2)c1	11%
O=C(CCn1cnc2ccccc21)N1CCn2nc(Cc3ccccc3)cc2C1	-15%
Cc1ccc2nc(-c3ccccn3)c(Nc3ccc(F)cc3)n2c1	4µM*
CN1CCC(N2CCC(N3C(=O)C4(CCCCC4)C3c3ccncc3)CC2)CC1 (stereo not given)	-1%
c1coc(CN[C@H]2CO[C@H]3[C@@H]2OC[C@@H]3n2nnnc2Oc2ccc(-n3ccnc3)cc2)c1	-19%
O=C(O)CCn1ncc2cc(OC3CCN(C(=O)c4cc(F)ccc4Cl)CC3)ccc21	-10%
O=C(c1ccncc1)N1CCC(Oc2ccccc2-c2nc(-c3ccccc3)no2)C1 (stereo not given)	-12%
SMILES	Pf Dd2 inh
O=C(NCc1ccccc1)c1ccccc1OC1CN(Cc2ccc(F)c(F)c2)C1	-3%
Cc1ccc(Cn2c(SCc3ccc(C(=O)N4CCCCCC4)cc3)nc3ccncc32)cc1	11µM*
CN(C)c1ccc(CN2CCC3(C2)C(=NC2CCCCC2)NC(=O)N3c2cc(F)cc(F)c2)cc1 (stereo not given)	10µM*
NC(=O)c1ccc(O[C@@H]2COCC[C@H]2NC(=O)N2CCOCC2)cc1	-16%
O=C(c1cccc(O)c1)N1CCC2(CC1)Nc1ccccc1NC2=O	8%
COC(=O)c1ccc(OCC2c3cc(OC)c(OC)cc3CCN2C(=O)c2ccccc2F)cc1 (stereo not given)	10µM*
CCN(CC)S(=O)(=O)c1ccc2oc(C(=O)N(C)Cc3ccccc3)c(C)c2c1	-22%
Cc1ccc(NC(=O)Cn2c(C)cc3nc4n(c(=O)c32)CCCC4)c(C)c1	i
c1ccc(-c2nnc3n2CCN(Cc2cccnc2)C3)cc1	i
COc1ccc(OC)c(NC(=O)Cn2c(-c3ccc(F)cc3)nc(C)c(CCO)c2=O)c1	-9%
CCOCCCNC(=O)N1CCOc2ccc(CN(CC)CC)cc2C1	i
CCc1ccc(NC(=O)CSc2nc3ccccc3nc2Cc2ccccc2OC)cc1	i
Cc1cccc(CC(=O)N2CCCCCC2c2nnc(-c3ccccc3)o2)c1 (stereo not given)	i
COc1cccc(CNC(=O)c2cc(-c3cccc(OC)c3)n[nH]2)c1	10%
Cc1cc(C)n(CCC(=O)N2CC3CC(C2)[C@H]2CCCC(=O)N2C3)n1 (stereo not given in full)	1%
COc1ccc(CN2CCC3(COC(=O)N3Cc3ccccn3)C2)cn1 (stereo not given)	4%[44.1 µM]
CN(C)c1ccc(-c2nnc([C@H]3CCN(C(=O)CCC(=O)O)C3)o2)cc1	-29%[44.1 µM]
Cc1noc(/C=C/c2ccco2)c1S(=O)(=O)N1CCC(C(=O)Nc2ccc(F)cc2F)CC1	-16%
CCOc1cccc(C2Oc3nc(SC)nnc3-c3ccccc3N2C(C)=O)c1OC (stereo not given)	i
O=C(Nc1ccccc1)c1cc2n(n1)CC(c1ccc(Cl)cc1)OC2 (stereo not given)	2%
CC(C)NC(=O)NC1CC2(CCN(Cc3ccc(O)cc3)CC2)c2ccccc21 (stereo not given)	2.8µM*
CC(C)NC(=O)NC1CC2(CCN(C(=O)c3ccccc3)CC2)c2ccccc21 (stereo not given)	-22%
CC(C)c1noc(-c2cccn3c(CNC(=O)Cc4cccc(F)c4)nnc23)n1	i
CCOc1ccc(C(=O)N2CCc3cc(OC)c(OC)cc3C2COc2ccc3c(C)cc(=O)oc3c2)cc1OCC (stereo not given)	3.2µM*
CCOC(=O)c1c(C)[nH]c(C)c1S(=O)(=O)N1CCC(C(=O)Nc2ccc(C)cn2)CC1	52%
SMILES	Pf Dd2 inh
CCOc1ccccc1C(=O)N1CCN(c2cc(-c3ccc(F)cc3)[nH]n2)CC1	i
CCOc1cc(C(=O)N2CCC(Cc3nc(-c4ccc(F)cc4)no3)CC2)cc(OCC)c1OCC	-13%
Cc1ccn2c(C(=O)N3CCCn4nc(C(O)CO)cc4C3)nnc2n1 (stereo not given)	-14%
Cc1ccc(CC(=O)N2CCN(c3nnc4ccc(C(F)(F)F)cn34)CC2)cc1	i
COc1ccc(OC)c(NC(=O)N2CCC(CN3CCCCC3)CC2)c1	-15%
Cc1cccc(-c2nc(CN3C(=O)CN=C(c4ccccc4)c4ccccc43)c(C)o2)c1	-22%
COC(=O)c1c(NC(=O)COc2cc(C)ccc2C(C)C)sc2c1CCC(C)C2 (stereo not given)	24%
COCCNC(=O)NC[C@H]1O[C@@H]2C[C@@H](CC(=O)NC(C)C)O[C@@H]2[C@@H]1O	34%[44.1 µM]
COc1ccccc1OCC(=O)NCC1CCCN(Cc2ccc(C)c(C)c2)C1 (stereo not given)	-7%
COc1ccc(-c2noc(C(=O)O)c2[C@@H](C)NC(=O)c2cc(C)n(C)n2)cc1	3.2µM*
Cc1ccc(NC(=O)N2C[C@@H](F)C[C@H]2C(=O)N2CCCCC2)cc1C	1%
COc1ccc(C(=O)NC(C(=O)NC(C)C(C)C)C2CCN(C(=O)c3ccc(C)cc3)CC2)cc1 (stereo not given)	2.5µM*
CCNCc1ccc(-c2ccc(Cl)cc2)o1	13µM*
COc1cccc(NC(=O)CSC2=Nc3ccccc3C3=NC(CC(=O)NCc4cccs4)C(=O)N23)c1 (stereo not given)	i
COc1ccc(-n2nc(C(=O)NCCCOC(C)C)c3c4ccccc4n(C)c3c2=O)cc1	-13%
Cc1ccc(CNC(=O)c2ccc(Cn3c(SCc4ccc(F)cc4)nc4cccnc43)cc2)o1	11µM*
O=C(c1ccc(Br)cc1)N1CCC(n2cnnc2C2CC2)CC1	13%
Cc1cccc(C(=O)N2CCCCCNC(=O)CC2c2ccccc2)c1 (stereo not given)	-6%
CC1CCCN(S(=O)(=O)c2cc(C(=O)NCCc3ccccc3)n(C)c2)C1 (stereo not given)	-16%
COC(=O)[C@H](NC(=O)[C@@H]1[C@@H](NC(=O)Nc2ccc(F)cc2F)CCN1C(=O)CSC)C(C)C	-11%

Source: PubChem (National Center for Advancing Translational Sciences (NCATS))
